The target of test [1] is Calcium and integrin-binding protein 1 (Homo sapiens) (UniProt Q99828). The test is described as follows: Primary qHTS for Identification of Calcium Integrin Binding Protein 1 (CIB1) Competitor (AID 1508620).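 Further: GST tagged CIB1 binding a fluorescein labelled alphaIIb integrin peptide tracer; top concentration of the series differs between compounds.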 The note with it: CIB1-GST / FITC-alphaIIb peptide fluorescence polarization; series mostly up to 57.7 µM. Summed up: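 CIB1-GST (1 uM final) and compound incubated 15 min at room temperature before adding FITC-alphaIIb peptide tracer (100 nM final). Competition for binding read by fluorescence polarization (ex 480, em 540) after another 15 min at room temperature.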

Test [2] is described as follows: Primary qHTS for small molecule stabilizers of the endoplasmic reticulum resident proteome: Secreted ER Calcium Modulated Protein (SERCaMP) assay (AID 1508630). The note with it: SH-SY5Y GLuc-SERCaMP (Gaussia luciferase released on ER calcium loss) secretion, thapsigargin, luminescence; series mostly up to 38.4 µM. Summed up: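 The SH-SY5Y reporter protocol was run at 3 concentrations up to 38.3 uM (primary) or 11 concentrations (follow-up): 16 h compound, 100 nM thapsigargin for 4 h, then extracellular luciferase luminescence.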

Test [3] concerns the target Cytochrome P450 2D6 (Homo sapiens) (UniProt P10635). The test is described as follows: Cytochrome P450 family 2 subfamily D member 6 (CYP2D6) small molecule antagonists: luciferase biochemical (cell-free) qHTS assay (AID 1645840; active means well fitted curve in the direction sought with a large enough effect in the repeat runs; an effect the other way counts as inactive or inconclusive; further: nearly all actives have a fitted effect of over 55% in size; further: potency means the concentration at half of the fitted maximal effect). The note with it: P450-Glo CYP2D6 enzyme, luciferin luminescence, 1 h; series mostly up to 57.4 µM. In short, it runs like this: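 P450-Glo CYP2D6 system: proluciferin substrate converted by enzyme to luciferin, read by luminescence proportional to activity. Enzyme-substrate mix with compound 10 min at room temperature, then NADPH regeneration 1 h before detection reagent.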
Background: In qHTS, concentration-response curves come from the screen itself.

Test [4] addresses Cytochrome P450 2C9 (Homo sapiens) (UniProt P11712). The test is described as follows: Cytochrome P450 family 2 subfamily C member 9 (CYP2C9) small molecule antagonists: luciferase biochemical (cell-free) qHTS assay (AID 1645842; active means well fitted curve in the direction sought with a large enough effect in the repeat runs; an effect the other way counts as inactive or inconclusive; further: nearly all actives have a fitted effect of over 55% in size; further: potency means the concentration at half of the fitted maximal effect). The settings on record: P450-Glo CYP2C9 enzyme assay, luciferin luminescence; series mostly up to 57.4 µM. In short, it runs like this: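 P450-Glo CYP2C9 system: proluciferin substrate with enzyme in mix containing 0.4% BSA, 10 min at room temperature, then NADPH regeneration solution added and incubated 1 h at 37C. Detection reagent stopped reaction; luminescence read after 20 min as RLU.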

The record followed here is PubChem BioAssay (NCATS).

Molecules are shown by their SMILES. Inconclusive results are not listed. A call without a number means that no potency is given here. Active and inactive are the calls of the source. Unless noted, the call rests on the fitted dose curve; in most records, active means well fitted curve in the direction sought with a large enough effect; inconclusive means small, poorly fitted or top-dose-only effect, or another doubt; inactive means no such curve, though single readings can be large; an effect the other way counts as inactive or inconclusive.

Sequence of Cytochrome P450 2C9 (Homo sapiens) (P11712 whole entry, looked up): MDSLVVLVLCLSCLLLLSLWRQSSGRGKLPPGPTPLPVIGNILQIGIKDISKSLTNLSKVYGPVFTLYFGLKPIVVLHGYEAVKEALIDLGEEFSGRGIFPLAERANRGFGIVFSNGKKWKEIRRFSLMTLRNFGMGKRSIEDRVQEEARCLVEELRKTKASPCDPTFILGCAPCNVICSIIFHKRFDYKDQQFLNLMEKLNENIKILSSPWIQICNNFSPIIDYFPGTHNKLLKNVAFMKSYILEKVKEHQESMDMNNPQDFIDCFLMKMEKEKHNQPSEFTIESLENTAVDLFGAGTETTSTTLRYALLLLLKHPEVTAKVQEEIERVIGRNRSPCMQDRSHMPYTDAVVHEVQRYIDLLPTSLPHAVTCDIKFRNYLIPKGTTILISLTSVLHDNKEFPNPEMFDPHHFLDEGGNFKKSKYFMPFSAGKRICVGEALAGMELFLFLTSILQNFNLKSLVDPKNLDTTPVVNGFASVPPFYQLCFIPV
Sequence of Calcium and integrin-binding protein 1 (Homo sapiens) (Q99828 whole entry, looked up): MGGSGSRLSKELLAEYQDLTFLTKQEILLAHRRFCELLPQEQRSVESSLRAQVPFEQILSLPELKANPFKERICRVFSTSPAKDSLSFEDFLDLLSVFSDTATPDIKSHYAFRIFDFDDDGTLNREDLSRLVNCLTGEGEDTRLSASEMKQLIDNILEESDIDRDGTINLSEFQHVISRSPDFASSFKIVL
Sequence of Cytochrome P450 2D6 (Homo sapiens) (P10635 whole entry, looked up): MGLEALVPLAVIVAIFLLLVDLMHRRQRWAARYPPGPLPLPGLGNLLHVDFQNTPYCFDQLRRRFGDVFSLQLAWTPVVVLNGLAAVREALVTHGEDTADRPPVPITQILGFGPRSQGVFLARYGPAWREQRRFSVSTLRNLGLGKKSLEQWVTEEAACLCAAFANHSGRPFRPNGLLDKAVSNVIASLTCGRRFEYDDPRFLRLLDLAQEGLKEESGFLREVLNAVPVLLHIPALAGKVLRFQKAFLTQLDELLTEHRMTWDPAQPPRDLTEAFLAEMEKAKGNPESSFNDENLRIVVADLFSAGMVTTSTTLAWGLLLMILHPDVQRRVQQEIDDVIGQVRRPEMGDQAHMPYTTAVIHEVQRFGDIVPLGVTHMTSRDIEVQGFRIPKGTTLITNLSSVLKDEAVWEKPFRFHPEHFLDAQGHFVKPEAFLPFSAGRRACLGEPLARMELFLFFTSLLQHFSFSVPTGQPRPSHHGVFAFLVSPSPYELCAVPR

Take `COc1c(N2C[C@@H]3CCCN[C@H]3C2)c(F)cc2c(=O)c(C(=O)O)cn(C3CC3)c12`: the outcome in test [1] was inactive. Also, the Potency entry in test [2], in test [3] and in test [4] was “inactive” throughout.

As to `Cc1ccc(C(=O)Nc2ccc(CN3CCN(C)CC3)c(C(F)(F)F)c2)cc1C#Cc1cnc2cccnn12`, the result in test [1] was inactive. Further, the Potency result in test [2] is “inactive”. For the same molecule, the Potency in test [4] was 12 µM (active).

Regarding `COc1cc(C)c(Sc2cnc(NC(=O)c3ccc(CNC(C)C(C)C)cc3)s2)cc1C(=O)N1CCN(C(C)=O)CC1` (configuration not stated), the result in test [1] was inactive. Further, the Potency entry in test [2] was “inactive”. For the same molecule, the values for the Potency in test [3] and in test [4] were 21.3 µM (active) and 0.536 µM (active), respectively.

As for `Cc1cnc(-c2cnc(NCCNc3ccc(C#N)cn3)nc2-c2ccc(Cl)cc2Cl)[nH]1`, in test [1], the result was inactive. Moreover, the Potency entry in test [2] was “inactive”. Moreover, the Potency in test [3] and in test [4] was 1.51 µM (active) each time.

Take `CNC(=O)c1cc(Oc2ccc(NC(=O)Nc3cc(C(C)(C)C)nn3-c3ccc4ncccc4c3)c(F)c2)ccn1`: in test [1], the outcome was inactive. The Potency entry in test [2] and in test [3] was “inactive” each time. Also, in test [4], the Potency is 6.74 µM (active).

In the case of `Nc1nc(NCCNc2ncc(-n3ccnc3)c(-c3ccc(Cl)cc3Cl)n2)ccc1[N+](=O)[O-]`, the result in test [1] was inactive. In test [2], the Potency entry was “inactive”. Moreover, the Potency is 1.69 µM (active) in test [3] and 0.134 µM (active) in test [4].

`CCNC(=O)Nc1ccc2ncc(Nc3ccc(C)cc3)nc2n1`: the outcome in test [1] was inactive. The Potency entry in test [2], in test [3] and in test [4] was “inactive” in each case.

In the case of `Cc1cc(CN2CCN(c3c(Br)cnc4nc(-c5ccc(N6CCN(C)CC6)cc5)[nH]c34)CC2)no1`, the outcome in test [1] was inactive. The Potency entry in test [2] was “inactive”. Also, the Potency in test [4] was 9.52 µM (active).

Turning to `CCOc1ccccc1OCCNC(C)Cc1ccc(OC)c(S(N)(=O)=O)c1` (configuration not stated), the outcome in test [1] was inactive. Further, the Potency result in test [2] and in test [4] was “inactive” each time.

On to `Cc1c(CN2CCN(S(C)(=O)=O)CC2)sc2c(N3CCOCC3)nc(-c3cnc(N)nc3)nc12`, for which the result in test [1] was inactive. Moreover, the Potency result in test [2] and in test [3] was “inactive” each time. In test [4], the Potency was 10.7 µM (active).
